The list is not random: actives were taken first. Their share in the collection is about 3.9%.
D1 potentiator: Potentiators of Human D1 Dopamine Receptor: qHTS; HEK293 TREx D1 cells, calcium flux, dopamine EC20 potentiation; D(1A) dopamine receptor (Homo sapiens), P21728; hit rate 0.036% among 360,000; AID 504651, 2011; potentiation, % at 10 µM; in the data active means potentiation above about 30%; further: 0% is about no effect
D1 ag: Allosteric Agonists of the Human D1 Dopamine Receptor: qHTS; D(1A) dopamine receptor (Homo sapiens), P21728; HEK293 T-REx D1 cells, calcium flux, agonist mode; activation, % at 2 µM; hit rate 1% among 360,000; in the data active means activation above about 30%; further: 0% is about no effect
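Inducible HEK293 T-REx D1 cells, force-coupled to calcium signalling, were plated at 4000 cells/well with tetracycline and held overnight at 30 C. After no-wash calcium dye loading, compound-evoked calcium rise over 180 s flagged agonists.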
GALK inhibitor: qHTS Assay for Inhibitors of Human Galactokinase (GALK); P51570; Purified GALK, Kinase-Glo residual ATP luminescence; Potency, µM (doses to about 57.5 µM), for the others: at the top dose activity change, negative = inhibition, actives largely listed as inhibitors; hit rate 0.007% among 270,000; further: potency means the concentration at half of the fitted maximal effect; on the % scale 0 is the no-effect control and ±100 the full control effect
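GALK at 5 nM final was combined with compound, 35 uM ATP and 100 uM galactose in HEPES pH8.0 with MgCl2 and DTT. The reaction ran one hour at room temperature before luminescent ATP detection.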
D1 antag: Antagonist of Human D 1 Dopamine Receptor: qHTS; hit rate 3.2% among 360,000; AID 504652, 2011; activity change, negative = inhibition, % at 10 µM; HEK293 TREx D1 cells, calcium flux, dopamine EC80; active compounds read low; D(1A) dopamine receptor (Homo sapiens), P21728; in the data active means activity change below about -30%; further: on the % scale 0 is the no-effect control and ±100 the full control effect
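Cells carrying a force-coupled, tetracycline-inducible human D1 receptor report calcium flux. Each well gets a 10 s baseline, compound with 180 s monitoring, then an EC80 dopamine stimulus with a second 180 s kinetic read.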
Eya2 phos inh: qHTS Assay for Inhibitors of the Phosphatase Activity of Eya2. Protein phosphatase EYA2 (Homo sapiens), O00167. recombinant Eya2, OMFP fluorescence dephosphorylation (OMFP is methylfluorescein phosphate). Potency, µM (highest dose often 76.9 µM), inactives show top-dose activity, negative = inhibition, usual class: inhibitors. hit rate 0.006% among 330,000; further: potency means the concentration at half of the fitted maximal effect; on the % scale 0 is the no-effect control and ±100 the full control effect
Target sequence (O00167 whole entry, looked up): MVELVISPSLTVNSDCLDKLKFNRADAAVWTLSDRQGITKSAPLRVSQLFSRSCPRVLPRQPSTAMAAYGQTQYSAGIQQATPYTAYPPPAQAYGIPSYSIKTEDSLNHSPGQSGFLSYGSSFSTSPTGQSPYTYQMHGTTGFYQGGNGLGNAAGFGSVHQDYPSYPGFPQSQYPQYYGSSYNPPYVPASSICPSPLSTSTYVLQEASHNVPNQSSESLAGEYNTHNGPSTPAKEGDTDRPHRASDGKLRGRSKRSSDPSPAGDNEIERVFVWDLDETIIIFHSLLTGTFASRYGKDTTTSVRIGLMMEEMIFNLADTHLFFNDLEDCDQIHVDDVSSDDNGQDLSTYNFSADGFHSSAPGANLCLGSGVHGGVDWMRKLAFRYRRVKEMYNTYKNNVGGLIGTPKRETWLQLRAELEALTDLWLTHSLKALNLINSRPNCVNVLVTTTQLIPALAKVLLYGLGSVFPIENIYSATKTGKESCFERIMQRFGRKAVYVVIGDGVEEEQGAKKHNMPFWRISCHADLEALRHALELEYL
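Eya2 protein (added as 0.2 uM solution) was preincubated with compound for 10 min at ambient temperature in 50 mM HEPES pH 7.5, 50 mM NaCl, 5 uM MgCl2, 0.05% BSA, 1 mM DTT. OMFP (added at 50 uM) then reacted 10 min; fluorescence read at 485/525 nm.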
USP2a block: qHTS Assay for Inhibitors of Ubiquitin-specific Protease USP2a Using CHOP2 as the Reporter; Ubiquitin carboxyl-terminal hydrolase 2 (Homo sapiens), O75604; USP2 core, Ub-CHOP2 coupled fluorogenic reporter, 485/531; Potency, µM (titrated, usually from 38.3 µM), for inactives: top-dose activity change, negative = inhibition, actives largely listed as inhibitors; hit rate 0.01% among 330,000; AID 463254, 2010;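 further: potency means the concentration at half of the fitted maximal effect; plate controls were DMSO wells for no effect and full inhibition by NEM control for full effect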
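USP2 core (10nM final) preincubated 30min RT with compound in 20mM Tris-HCl pH 8.0, 2mM CaCl2, 2mM beta-mercaptoethanol, 0.05% CHAPS; 25nM Ub-CHOP2 plus 25nM reporter substrate added, fluorescence (Ex485/Em531) read after 60min.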
Active calls of the source: *; ? = inconclusive; · = no result given; ! = not confirmed by another sample; [ ] = another dose, or the depositor's remark. Unless noted, the call rests on the fitted dose curve; in most records, active means well fitted inhibition curve with a large enough effect; inconclusive means small, poorly fitted or top-dose-only effect, or effect the other way; inactive means flat fitted curve, though single readings scatter.

SMILES	D1 potentiator	D1 ag	GALK inhibitor	D1 antag	Eya2 phos inh	USP2a block
C/C(=N\NC(=O)CNc1ccc(F)cc1)c1cc2ccccc2o1	-5	2	1%	-40*	0%	-6%
CCN1C(=O)c2cccc3c(N)ccc(c23)C1=O	4	231*	·	-22	?	?
COc1ccc2c(C)cc(SCC(=O)Nc3nsc(-c4ccccc4C)n3)nc2c1	2	3	·	5	·	·
CCc1c(C2(O)CCCCC2)[nH]c2cc(C(F)(F)F)ccc12	0	32*	·	12	-3%	-1%
COc1cc(-c2noc(-c3ccc(NC4CCCC4)c([N+](=O)[O-])c3)n2)cc(OC)c1OC	1	10	·	-30*	·	·
CCc1ccc(NC(=O)CSc2nnc3[nH]c(=O)cc(-c4ccccc4)n23)cc1	0	-2	·	·	·	·
COCCCNC(=O)CCn1c(=O)c2ccccc2n(CC(=O)Nc2c(C)cc(C)cc2C)c1=O	-1	13	·	-2	·	·
CCOc1ccc(C(=O)Nc2cccc(NC(=O)c3ccc(C(C)(C)C)cc3)c2)cc1Br	0	3	·	-9	·	·
COc1ccc(CCn2c(C(C)C)nc3c(c(=O)c4ccccc4n3C)c2=O)cc1	-5	140*	2%	-16	-4%	5%
CCOc1ccc(C(=O)Nc2ccc(N3CCN(C)CC3)cc2)cc1	-7	3	3%	-24	11%	-1%
O=C(CCS(=O)(=O)c1cccc2nonc12)N1CC(=O)N(CCc2ccccc2)C(=O)C1	-2	11	1%	-91*	-13%	-2%
Cc1cn2c(=O)c(S(=O)(=O)NCc3ccc(F)cc3)c(C)nc2s1	-5	0	·	-8	·	·
COc1ccc(NC(=O)Nc2cccc(C(F)(F)F)c2)cn1	5	18	13%	-30*	-11%	-4%
CCOc1cc(S(=O)(=O)n2ccc(C)n2)ccc1Br	-6	8	4%	-37*	2%	3%
CC(C)(C)C(=O)/C=c1\[nH]c(=O)/c(=C\c2ccc(C#N)cc2)s1	-11	4	1%	-47*	-9%[15.4 µM]	0%
Cc1cc(C)c(NC(=O)Cn2c(=O)n(CCC(=O)NCc3ccc4c(c3)OCO4)c(=O)c3ccccc32)c(C)c1	0	-1	·	-2	·	·
O=C(CCCN1C(=O)/C(=C/c2ccccc2)SC1=S)NCCCn1ccnc1	4	14	-1%	-30*	0%	1%
Clc1ccc(-c2c(C3=NCCCN3)nnn2-c2ccc(Cl)cc2)cc1	-6	10	2%	-39*	5%	4%
CN1CCN(/N=C/c2ccc(OCc3ccccc3)cc2)CC1	-19	32*	2%	-69*	-3%	-1%
O=C(Cn1c(=O)oc2ccccc21)NCc1cccc(Cl)c1	-4	1	·	-17	·	·
O=C(N/C=C\c1ccccc1)NCc1ccc(Cl)cc1	-2	3	3%	-31*	-17%	2%
Cc1ccc(Nc2c(-c3ccc(N(C)C)cc3)nc3ccccn23)cc1	-5	2	·	-30*	·	·
Cc1ccccc1CSc1nc2c(sc3ccccc32)c(=O)n1CCCOC(C)C	0	2	·	15	·	·
Cc1cc(C)cc(NC(=O)Cn2c(=O)n(-c3cc(C)cc(C)c3)c(=O)c3oc4ccccc4c32)c1	-1	1	·	6	·	·

Bioassay records from PubChem BioAssay.
